# This is one part of a sample in which the strongest signals are shown more often than they occur.
# Legend:
# Assay in all cases: glycan array binding signal (z-score within array); higher = stronger binding
# Settings in all cases: glycan notation: IUPAC condensed, linker removed
# Fuc(a1-2)Gal(b1-4)Glc6S = target: Fuc(a1-2)Gal(b1-4)Glc6S
# Outline: (§1)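 From the Consortium for Functional Glycomics database, 3228 arrays were curated, keeping only those whose protein sequence was available. Binding is given as a within-array Z-score averaged across arrays sharing a protein sequence and across linkers. Negative Z-scores can be read as non-binding.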
# [1] = target: Fuc(a1-2)Gal(b1-4)GlcNAc(b1-3)Gal(b1-4)GlcNAc
# Outline: as §1
# [2] = target: Fuc(a1-2)Gal(b1-4)GlcNAc(b1-3)Gal(b1-4)GlcNAc(b1-2)Man(a1-3)[Fuc(a1-2)Gal(b1-4)GlcNAc(b1-3)Gal(b1-4)GlcNAc(b1-2)Man(a1-6)]Man(b1-4)GlcNAc(b1-4)GlcNAc
# Outline: as §1
# [3] = target: Fuc(a1-2)Gal(b1-4)GlcNAc(b1-3)Gal(b1-4)GlcNAc(b1-3)Gal(b1-4)GlcNAc
# Outline: as §1
# [4] = target: Fuc(a1-2)Gal(b1-4)GlcNAc(b1-3)GalNAc
# Outline: as §1
# [5] = target: Fuc(a1-2)Gal(b1-4)GlcNAc(b1-6)GalNAc
# Outline: as §1
# [6] = target: Fuc(a1-2)Gal(b1-4)[Fuc(a1-3)]GlcNAc(b1-2)Man(a1-3)[Fuc(a1-2)Gal(b1-4)[Fuc(a1-3)]GlcNAc(b1-2)Man(a1-6)]Man(b1-4)GlcNAc(b1-4)[Fuc(a1-6)]GlcNAc
# Outline: as §1
# [7] = target: Fuc(a1-2)Gal(b1-4)[Fuc(a1-3)]GlcNAc(b1-2)[Fuc(a1-2)Gal(b1-4)[Fuc(a1-3)]GlcNAc(b1-4)]Man(a1-3)[Fuc(a1-2)Gal(b1-4)[Fuc(a1-3)]GlcNAc(b1-2)Man(a1-6)]Man(b1-4)GlcNAc(b1-4)GlcNAc
# Outline: as §1
# [8] = target: Fuc(a1-2)Gal(b1-4)[Fuc(a1-3)]GlcNAc(b1-3)Gal(b1-4)[Fuc(a1-3)]GlcNAc
# Outline: as §1
# [9] = target: Fuc(a1-2)Gal(b1-4)[Fuc(a1-3)]GlcNAc(b1-3)Gal(b1-4)[Fuc(a1-3)]GlcNAc(b1-3)Gal(b1-4)[Fuc(a1-3)]GlcNAc
# Outline: as §1
# [10] = target: Fuc(a1-2)[Gal(a1-3)]Gal(b1-3)GalNAc(b1-3)Gal(a1-4)Gal(b1-4)Glc
# Outline: as §1
# [11] = target: Fuc(a1-2)[Gal(a1-3)]Gal(b1-3)GlcNAc(b1-2)Man(a1-3)[Fuc(a1-2)[Gal(a1-3)]Gal(b1-3)GlcNAc(b1-2)Man(a1-6)]Man(b1-4)GlcNAc(b1-4)[Fuc(a1-6)]GlcNAc
# Outline: as §1
# [12] = target: Fuc(a1-2)[Gal(a1-3)]Gal(b1-4)[Fuc(a1-3)]GlcNAc(b1-3)GalNAc
# Outline: as §1
# [13] = target: Fuc(a1-2)[GalNAc(a1-3)]Gal(b1-4)GlcNAc(b1-3)Gal(b1-4)GlcNAc(b1-3)Gal(b1-4)GlcNAc
# Outline: as §1
# [14] = target: Fuc(a1-2)[GalNAc(a1-4)]Gal(b1-4)GlcNAc
# Outline: as §1
# [15] = target: Fuc(a1-3)[Gal(b1-4)]GlcNAc(b1-3)Gal(b1-4)[Fuc(a1-3)]GlcNAc(b1-3)Gal(b1-4)[Fuc(a1-3)]GlcNAc
# Outline: as §1
# Gal(b1-3)GalNAc = target: Gal(b1-3)GalNAc
# Outline: as §1
# [16] = target: Gal(b1-3)GlcNAc(a1-3)Gal(b1-4)GlcNAc
# Outline: as §1
# [17] = target: Gal(b1-3)GlcNAc(b1-3)Gal(b1-4)[Fuc(a1-3)]GlcNAc
# Outline: as §1
# [18] = target: Gal(b1-3)GlcNAc(b1-3)GalNAc
# Outline: as §1
# [19] = target: Gal(b1-3)GlcNAc(b1-6)[Gal(b1-3)]GalNAc
# Outline: as §1
# [20] = target: Gal(b1-3)[Fuc(a1-4)]GlcNAc(b1-3)Gal(b1-3)[Fuc(a1-4)]GlcNAc
# Outline: as §1
# [21] = target: Gal(b1-3)[Fuc(a1-4)]GlcNAc(b1-3)Gal(b1-4)[Fuc(a1-3)]GlcNAc
# Outline: as §1
# [22] = target: Gal(b1-3)[Neu5Ac(a2-6)]GalNAc
# Outline: as §1
# [23] = target: Gal(b1-4)GalNAc(b1-3)[Fuc(a1-2)]Gal(b1-4)GlcNAc
# Outline: as §1
# Gal(b1-4)Glc = target: Gal(b1-4)Glc
# Outline: as §1
# Gal(b1-4)GlcNAc(b1-2)Man = target: Gal(b1-4)GlcNAc(b1-2)Man
# Outline: as §1
# [24] = target: Gal(b1-4)GlcNAc(b1-3)Gal(b1-4)GlcNAc(b1-3)[Gal(b1-4)GlcNAc(b1-3)Gal(b1-4)GlcNAc(b1-6)]GalNAc
# Outline: as §1
# [25] = target: Gal(b1-4)GlcNAc(b1-3)Gal(b1-4)[Fuc(a1-3)]GlcNAc(b1-3)Gal(b1-4)[Fuc(a1-3)]GlcNAc
# Outline: as §1
# Gal4S(b1-4)GlcNAc = target: Gal4S(b1-4)GlcNAc
# Outline: as §1
binder,measurement,setting,value
LecB PA7 (Pseudomonas aeruginosa) (protein) MATQGVFTLPANTRFGVTAFANSSATQTVKVLVNNETAATFTGQSTNNAVIGSQVLNSGGGGKVQIQVSVNGRSSDLVSAQVILANELNVALVGSEDSTDNDYNDAVVVINWPLG,glycan array binding signal (z-score),Fuc(a1-2)Gal(b1-4)Glc6S,1.89
same,glycan array binding signal (z-score),[1],3.5
same,glycan array binding signal (z-score),[2],10.1
same,glycan array binding signal (z-score),[3],3.71
same,glycan array binding signal (z-score),[4],0.923
same,glycan array binding signal (z-score),[5],0.819
same,glycan array binding signal (z-score),[6],5.18
same,glycan array binding signal (z-score),[7],-0.08
same,glycan array binding signal (z-score),[8],4.93
same,glycan array binding signal (z-score),[9],4.08
same,glycan array binding signal (z-score),[10],-0.43
same,glycan array binding signal (z-score),[11],0.145
same,glycan array binding signal (z-score),[12],0.197
same,glycan array binding signal (z-score),[13],-0.381
same,glycan array binding signal (z-score),[14],1.57
same,glycan array binding signal (z-score),[15],3.54
same,glycan array binding signal (z-score),Gal(b1-3)GalNAc,-0.403
same,glycan array binding signal (z-score),[16],-0.51
same,glycan array binding signal (z-score),[17],1.8
same,glycan array binding signal (z-score),[18],-0.499
same,glycan array binding signal (z-score),[19],-0.412
same,glycan array binding signal (z-score),[20],3.31
same,glycan array binding signal (z-score),[21],3.44
same,glycan array binding signal (z-score),[22],-0.511
same,glycan array binding signal (z-score),[23],-0.478
same,glycan array binding signal (z-score),Gal(b1-4)Glc,-0.502
same,glycan array binding signal (z-score),Gal(b1-4)GlcNAc(b1-2)Man,-0.495
same,glycan array binding signal (z-score),[24],-0.495
same,glycan array binding signal (z-score),[25],2.05
same,glycan array binding signal (z-score),Gal4S(b1-4)GlcNAc,-0.478
